NPC1 prom act – activates the NPC1 promoter; hit rate 2.4% among 320,000; Potency, µM (top dose mostly 9.22 µM), inactives show top-dose activation, most hits filed as activators; Huh7 NPC1 promoter luciferase reporter, 24 h; AID 485313; further: % of control where 0% means no effect; nearly all actives have a fitted effect of over 60% in size
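Compounds in DMSO were transferred onto Huh7 NPC1-luciferase reporter cells pre-incubated 2 h; after 24 h at 37 °C, Amplite reagent was dispensed and luminescence recorded 10 min later.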
ELG1 repair inh – ELG1-dependent DNA repair inhibition; HEK293T ELG1-luciferase reporter, luminescence, 16 h; DNA damage induced by 5-fluorouridine; Potency, µM (doses to about 46.1 µM), inactives show at the highest dose activity change, negative = inhibition, hits mostly inhibitors; hit rate 2.3% among 330,000; AID 504467; further: on the % scale 0 is the no-effect control and ±100 the full control effect; nearly all actives have a fitted effect of over 55% in size
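Step one: seed 2,000 cells per well. Step two: pin-transfer compound or DMSO alongside 5-fluorouridine. Step three: incubate 16 hr, 37 °C, 5% CO2. Step four: add ONE-Glo, wait 30 min, read luminescence.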
FLuc counter – firefly luciferase modulation, counter-screen for miR-21 project; P08659; purified FLuc, Km substrates, luminescence inhibition; Potency, µM (series often up to 57.5 µM), for inactives: top-dose activity change, negative = inhibition, usual class: inhibitors; AID 588342; hit rate 6.9% among 360,000;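 further: plate controls were vehicle for no effect and reference inhibitor for full effect; nearly all actives have a fitted effect of over 55% in size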
Target sequence (P08659 whole entry, looked up): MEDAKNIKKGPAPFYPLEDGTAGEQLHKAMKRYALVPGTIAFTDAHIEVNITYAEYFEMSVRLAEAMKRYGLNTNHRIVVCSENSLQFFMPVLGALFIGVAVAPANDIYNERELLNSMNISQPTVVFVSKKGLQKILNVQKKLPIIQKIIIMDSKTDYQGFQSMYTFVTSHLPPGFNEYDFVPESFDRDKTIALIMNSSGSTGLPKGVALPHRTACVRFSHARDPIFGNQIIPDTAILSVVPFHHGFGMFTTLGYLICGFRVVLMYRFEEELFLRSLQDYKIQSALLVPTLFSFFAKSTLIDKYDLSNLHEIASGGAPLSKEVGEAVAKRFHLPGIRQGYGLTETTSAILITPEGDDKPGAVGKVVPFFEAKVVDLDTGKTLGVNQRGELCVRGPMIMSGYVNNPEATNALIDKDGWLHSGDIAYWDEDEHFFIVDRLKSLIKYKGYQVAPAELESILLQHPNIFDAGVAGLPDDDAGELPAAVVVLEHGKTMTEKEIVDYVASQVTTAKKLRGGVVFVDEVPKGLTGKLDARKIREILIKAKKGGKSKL
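Purified P. pyralis luciferase, 10 nM final, with Km-level 10 uM D-luciferin and 10 uM ATP in 50 mM Tris acetate pH 7.5, 10 mM Mg acetate, 0.01% Tween-20, 0.05% BSA; 6-point qHTS titration about 60 µM downward; luminescence read.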
SMN2 splice up – enhancers of SMN2 splice variant expression. HEK293 SMN2-luciferase splicing reporter, luminescence, 30-36 h. AID 1458. Potency, µM (titrated, usually from 46.1 µM), for inactives: at the highest dose activity change, positive = activation, actives largely listed as activators. hit rate 2.8% among 210,000; further: % of control where 0% means no effect; nearly all actives have a fitted effect of over 55% in size
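qHTS luciferase splicing reporter: luminescence rises when SMN2 exon 7 is included in transfected HEK293 cells. Compound exposure lasted 30-36 h at 37C, with 4.5 mM final sodium butyrate as control, followed by a ONE-Glo read.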
Rab9 prom act – activates the Rab9 promoter. Huh7 Rab9 promoter-luciferase reporter, luminescence, 24 h. Potency, µM (top dose mostly 9.22 µM), inactives show top-dose activation, negative = inhibition, most hits filed as activators. hit rate 2.8% among 320,000; further: % of control where 0% means no effect; nearly all actives have a fitted effect of over 60% in size
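Luciferase signal after 10 min detection reagent at ambient indicates Rab9 promoter upregulation; stably transfected Huh7 cells were treated 24 h with compound in DMSO at 37 °C, 5% CO2.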
ELG1 genotoxic – genotoxicity induction in ELG1-luciferase HEK293T cells; HEK293T ELG1-luciferase reporter, luminescence, 16 h; Potency, µM (titrated, usually from 46 µM), for inactives: top-dose activity change, positive = activation, hits mostly activators; hit rate 1.3% among 330,000; AID 504466; further: % of control where 0% means no effect; nearly all actives have a fitted effect of over 60% in size
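Genotoxic stress is detected as increased luminescence from luciferase-tagged ELG1 in HEK293T cells, measured with ONE-Glo after a 16 hr treatment at 37 °C.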
Active calls of the source: *; ? = inconclusive; / = no result shown. In the library only some 9.3% were active in any assay of this set; here they are far more common. The call rests on the fitted dose curve; in most records, active means well fitted curve in the direction sought with a large enough effect; inconclusive means small, poorly fitted or top-dose-only effect, or another doubt; inactive means no such curve, though single readings can be large; an effect the other way counts as inactive or inconclusive. Potency means the concentration at half of the fitted maximal effect.

SMILES	NPC1 prom act	ELG1 repair inh	FLuc counter	SMN2 splice up	Rab9 prom act	ELG1 genotoxic
COc1ccc(N2CCN(C(=O)CCCN3C(=O)c4cccc5cccc(c45)C3=O)CC2)cc1	0.0%	10.3µM*	-4.5%	-18.3%	3.6%	-12.9%
C=CCn1c(C)cc(C(=O)Cn2ncc(Cl)c(Cl)c2=O)c1C	-15.8%	?	5.36µM*	?	-25.1%	-15.4%
O=C(CSC(=S)N1CCCCC1)N1N=CCC1c1ccccc1 (configuration not stated)	25.6%	?	21.3µM*	-3.6%	22.4%	?
CCN(CC)c1ccc(C(=O)NC(=S)N2CCN(Cc3ccc4c(c3)OCO4)CC2)cc1	0.1%	2.9%	21.3µM*	11.9%	1.3%	-3.4%
COc1ccc(NC(=O)[C@H](C)NC(N)=O)cc1S(=O)(=O)Nc1cc(C)ccc1Br	-1.9%	9.5%	-10.6%	?	1.6%	-3.3%
O=C(CN1CCN(S(=O)(=O)N2CCCCC2)CC1)Nc1ccc(Cl)c(Cl)c1	1.4%	?	0.4%	/	-4.0%	-14.5%
CCOc1ccc(N(CC(=O)NC2CCCCC2)C(=O)CSc2nnc(COc3ccccc3)o2)cc1	0.0%	18.4µM*	-0.5%	-7.2%	-2.2%	-8.3%
CCOc1ccc(-n2ccnc(SCC(=O)Nc3ccc(CC)cc3)c2=O)cc1	-6.0%	-2.6%	?	/	-1.6%	-0.5%
Cc1ccc(-c2c(CN3CCN(c4cccc(C(F)(F)F)c4)CC3)csc2C)cc1	/	/	1.4%	/	/	/
COc1ccc2c(=O)c3c(=O)n(Cc4ccco4)c(-c4ccccc4)nc3oc2c1	1.0%	?	0.4%	3.6%	-0.3%	-19.3%
CCOC(=O)c1c(C)[nH]c(C)c1S(=O)(=O)N1CCC(C(=O)Nc2ccc(C)c(N(C)C)c2)CC1	/	/	-2.1%	/	/	/
CCN(CC)S(=O)(=O)c1cc(NC(=O)c2ccc(Br)s2)ccc1C	19.7%	?	12µM*	-11.6%	0.7%	4.7%
CC(C)(C)N1CC(C(=O)O)CC1=O (configuration not stated)	-4.2%	-13.5%	-2.5%	/	-5.9%	0.4%
COc1ccc(CCN(/C=C2\Sc3ccccc3C2=O)C(C)=O)cc1OC	-4.9%	?	26.9µM*	/	-2.6%	-0.4%
CCn1c(C)nc2cc(C(=O)N=Nc3c(O)[nH]c4ccccc34)ccc21	?	?	6.01µM*	55.6%	?	?
c1ccc(-c2noc(-c3ccc4c(c3)OCO4)n2)cc1	0.447µM*	?	0.477µM*	5.01µM*	0.282µM*	0.411µM*
COC(=O)c1c(-c2cccs2)csc1NC(=O)COc1ccccc1	/	/	6.75µM*	/	/	/
CCOC(=O)C(C)n1cnc2c(oc3ccccc32)c1=O (configuration not stated)	11.4%	25.2%	-19.3%	-11.5%	8.5%	4.4%
O=C(O)c1ccc(COc2ccc3c(c2)CCC3)cc1	?	?	5.36µM*	/	?	8.7%
CN(c1ccccc1)S(=O)(=O)c1ccc(Cl)c(C(=O)Nc2ccncc2)c1	-8.1%	?	/	/	-7.5%	-6.5%
NC(=O)N/N=C/c1cn(-c2ccccc2)nc1-c1ccccc1	19.3%	?	6.75µM*	?	17.5%	?
CC(C)(C)C1CCc2c(C(=O)N/N=C/c3cccs3)csc2C1 (configuration not stated)	?	?	5.36µM*	14.1µM*	?	9.4%
COc1ccc(C(=O)OCC(=O)NC2CC2)cc1S(=O)(=O)Nc1ccc(C)cc1	-2.2%	18.5%	7.2%	/	7.5%	-1.9%
CC(C)Oc1ccc(C(=O)Nc2c(C(=O)Nc3cccc(F)c3)oc3ccccc23)cc1	/	/	?	10.8%	/	/
CC(=O)c1ccc(Nc2cnn(C34CC5CC(CC(CC(=O)O)(C5)C3)C4)c(=O)c2Cl)cc1	-4.2%	3.3%	-0.9%	-0.5%	-0.1%	-10.1%
SMILES	NPC1 prom act	ELG1 repair inh	FLuc counter	SMN2 splice up	Rab9 prom act	ELG1 genotoxic
COCCCN1CN=C(NS(=O)(=O)c2ccc(NC(C)=O)cc2)NC1	/	/	-1.7%	1.6%	/	/
CCOc1ccccc1CNC(=O)CCC(=O)N1CCSc2ccccc21	/	/	-8.5%	/	/	/
Cc1[nH]n(-c2cccc(Cl)c2)c(=O)c1C=NC12CN3CN(CN(C3)C1)C2	-0.5%	-9.7%	-1.3%	-7.2%	2.4%	1.0%
CCN(CC(=O)Nc1ccc(NC(C)=O)cc1)C(=O)CN1C(=O)C2CCCCC2C1=O (configuration not stated)	2.6%	5.4%	?	/	0.3%	2.2%
COc1ccc2[nH]c(C(=O)Nc3ccc4c(c3)OCO4)cc2c1	3.16µM*	?	4.78µM*	/	2.82µM*	16.8%
Cc1cc2c(=O)oc(-c3ccc(Br)cc3)nc2s1	26.9%	?	1.9µM*	/	21.5%	?
O=C(CCCN1CCOCC1)c1ccc2c(c1)OCCO2	?	?	13.5µM*	?	2µM*	?
O=C(NNS(=O)(=O)c1ccc(F)cc1)c1cc2ccccc2cc1O	-3.7%	-5.3%	5.2%	/	7.1%	-8.3%
CC1(C)CC(N2CCCC2)=CC(=[N+]2CCCCCC2)C1	-47.9%	0.58µM*	-3.7%	-71.8%	-47.7%	-14.7%
COc1ccc(OC)c(NC(=S)N2c3ccccc3CC2C)c1 (configuration not stated)	-3.3%	18.3µM*	-18.9%	/	-3.6%	-9.5%
C=CCn1c(=O)c2ccccc2n2c(SCc3nc4ccccc4s3)nnc12	4.7%	?	12µM*	-25.6%	?	?
CN1CCN(c2nc(-c3cccnc3)nc3ccccc23)CC1	-3.1%	?	-1.0%	-7.0%	-7.7%	?
CC(Oc1ccc([N+](=O)[O-])cc1)C(=O)NCCCN1CCOCC1 (configuration not stated)	-2.9%	5.0%	-2.2%	/	-0.9%	4.6%
Cc1cc2nn(-c3ccccc3)nc2cc1NC(=O)c1cccs1	?	?	6.01µM*	?	2µM*	?

Source: PubChem BioAssay (National Center for Advancing Translational Sciences (NCATS))
